Results published in PubChem BioAssay (NCATS).
The source made the active and inactive calls. Calls follow the shape of the full dose curve.

assay: qHTS drug screen for cell cycle checkpoint inhibitors in PARPi-resistant BRCA-mutant ovarian cancer cell lines. (AID 1963452); conditions: PEO1/OlaR viability, CellTiter-Glo luminescence, 96 h; stronger effect = lower value
Summary of the method: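 PEO1, PEO4 and PEO1/OlaR ovarian cancer cells, 600 per well, exposed 96 h at 37C to a dilution series. Viability read by CellTiter-Glo luminescence, normalized to DMSO and empty wells; activity summarized as Z-AUC.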

| SMILES | Z-AUC |
| --- | --- |
| CC(=O)OCCN1C(=O)c2c(C)nc3ccc(S(=O)(=O)N4CCOCC4)cc3c2C1=O | 1.23 (inactive) |
| C1Cc2[nH]nc(-c3nn[nH]n3)c2C1 | -0.759 (inactive) |
| CC(=O)Nc1nc(C)c(-c2ccc(Cl)c(S(=O)(=O)NCCO)c2)s1 | -1.67 (inactive) |
| Nc1ccc(C(=O)c2cc3c(ccc4ccccc43)[nH]2)cc1 | -0.0185 (inactive) |
| Nc1nc(NCCNc2ncc(-n3ccnc3)c(-c3ccc(Cl)cc3Cl)n2)ccc1[N+](=O)[O-] | 0.218 (inactive) |
| Nc1ncnc2c1c(-c1cnc3[nH]ccc3c1)nn2C1CCCC1 | -1.87 (inactive) |
| CNc1nccc(-c2cccnc2Oc2cc(C(=O)Nc3cccc(C(F)(F)F)c3)ccc2C)n1 | 0.523 (inactive) |
| Nc1ccn([C@@H]2CS[C@H](CO)O2)c(=O)n1 | -0.72 (inactive) |
| O=C(O)Cn1nnc(-c2cc(N3CCC(Oc4cc(F)ccc4Br)CC3)no2)n1 | -0.81 (inactive) |
| Cn1cc(-c2[nH]c3cc(NC(=O)[C@H](N)C4CCCCC4)cc4c3c2C=NNC4=O)cn1 | -0.173 (inactive) |
| CN1CCN(c2cc(C(=O)Nc3ccc4c(c3)-c3c(c(C(N)=O)nn3-c3ccc(F)cc3)CC4)c(Cl)cn2)CC1 | 0.539 (inactive) |
| Cn1c(CNc2ccc(C(=N)N)cc2)nc2cc(C(=O)N(CCC(=O)O)c3ccccn3)ccc21 | 3.54 (inactive) |
| CC(C)c1ccc(Cn2ccc3c4c(N)nc(NC5CC5)nc4ccc32)cc1 | -1.65 (inactive) |
| N#Cc1c(O)c2c(-c3ccc(-c4ccccc4O)cc3)csc2[nH]c1=O | 0.825 (inactive) |
| Cc1c(C)n(Cc2ccc(-c3ccccc3C(=O)O)cc2)c2ccc(C(=O)N[C@@H](C)c3ccc([N+](=O)[O-])cc3)cc12 | 0.131 (inactive) |
| O=C(O)c1ccc2c(c1)nc(Nc1cccc(Cl)c1)c1ccncc12 | -0.0299 (inactive) |
| Cc1cc(Nc2nc(N[C@@H](C)c3ccc(F)cc3)c(C#N)cc2F)n[nH]1 | 0.0536 (inactive) |

same assay, conditions: PEO1/OlaR viability, CellTiter-Glo luminescence, 96 h; measured here: PEO1 parental Z-AUC; stronger effect = lower value

| SMILES | Z-AUC |
| --- | --- |
| Cc1cn(-c2cc(NC(=O)c3ccc(C)c(Nc4nccc(-c5cccnc5)n4)c3)cc(C(F)(F)F)c2)cn1 | 0.692 |
| CCCCCCCCCC(=O)N[C@@H](Cc1c[nH]c2ccccc12)C(=O)N[C@H](CC(N)=O)C(=O)N[C@@H](CC(=O)O)C(=O)N[C@@H]1C(=O)NCC(=O)N[C@@H](CCCN)C(=O)N[C@@H](CC(=O)O)C(=O)N[C@H](C)C(=O)N[C@@H](CC(=O)O)C(=O)NCC(=O)N[C@H](CO)C(=O)N[C@@H]([C@@H](C)CC(=O)O)C(=O)N[C@@H](CC(=O)c2ccccc2N)C(=O)O[C@@H]1C | -0.476 |
| COc1ccc(OC)c(-c2nnc3ccc(-c4ccc(OC)c(O[C@@H]5CCOC5)c4)nn23)c1 | -1.59 |
| CNC(=O)c1ccc(-c2cnc3ncc(Cc4ccc5ncccc5c4)n3n2)cc1F | 1.03 |
| Cc1nc2ccc(CN(C)c3ccc(C(=O)N[C@@H](CCC(=O)O)C(=O)O)s3)cc2c(=O)[nH]1 | -1.34 |
| C[C@@H]1CN(CC(=O)Nc2ccc3c(c2)Cc2cccc(-c4cc(=O)cc(N5CCOCC5)o4)c2S3)C[C@H](C)O1 | 0.761 |
| COc1cc(C)c(Sc2cnc(NC(=O)c3ccc(CNC(C)C(C)C)cc3)s2)cc1C(=O)N1CCN(C(C)=O)CC1 (stereo not drawn) | -0.662 |
| COC(=O)C1=C(C)NC(C)=C(C(=O)OCCN2CCN(C(c3ccccc3)c3ccccc3)CC2)C1c1cccc([N+](=O)[O-])c1 (stereo not drawn) | -0.345 |
| COc1cc2c(cc1-c1c(C)noc1C)ncc1[nH]c(=O)n([C@H](C)c3ccccn3)c12 | -1.04 |
| CC(=O)OCCN1C(=O)c2c(C)nc3ccc(S(=O)(=O)N4CCOCC4)cc3c2C1=O | 1.34 |
| C1Cc2[nH]nc(-c3nn[nH]n3)c2C1 | -0.47 |
| CC(=O)Nc1nc(C)c(-c2ccc(Cl)c(S(=O)(=O)NCCO)c2)s1 | -0.921 |
| Nc1ccc(C(=O)c2cc3c(ccc4ccccc43)[nH]2)cc1 | -0.727 |
| Nc1nc(NCCNc2ncc(-n3ccnc3)c(-c3ccc(Cl)cc3Cl)n2)ccc1[N+](=O)[O-] | 0.907 |
| Nc1ncnc2c1c(-c1cnc3[nH]ccc3c1)nn2C1CCCC1 | -2.04 |
| CNc1nccc(-c2cccnc2Oc2cc(C(=O)Nc3cccc(C(F)(F)F)c3)ccc2C)n1 | -0.637 |
| Nc1ccn([C@@H]2CS[C@H](CO)O2)c(=O)n1 | -0.233 |
| O=C(O)Cn1nnc(-c2cc(N3CCC(Oc4cc(F)ccc4Br)CC3)no2)n1 | -0.799 |
| Cn1cc(-c2[nH]c3cc(NC(=O)[C@H](N)C4CCCCC4)cc4c3c2C=NNC4=O)cn1 | -0.184 |
| CN1CCN(c2cc(C(=O)Nc3ccc4c(c3)-c3c(c(C(N)=O)nn3-c3ccc(F)cc3)CC4)c(Cl)cn2)CC1 | 0.439 |
| Cn1c(CNc2ccc(C(=N)N)cc2)nc2cc(C(=O)N(CCC(=O)O)c3ccccn3)ccc21 | 3.55 |
| CC(C)c1ccc(Cn2ccc3c4c(N)nc(NC5CC5)nc4ccc32)cc1 | -2.21 |
| N#Cc1c(O)c2c(-c3ccc(-c4ccccc4O)cc3)csc2[nH]c1=O | 1.08 |
| Cc1c(C)n(Cc2ccc(-c3ccccc3C(=O)O)cc2)c2ccc(C(=O)N[C@@H](C)c3ccc([N+](=O)[O-])cc3)cc12 | 0.774 |
| O=C(O)c1ccc2c(c1)nc(Nc1cccc(Cl)c1)c1ccncc12 | -0.574 |
| Cc1cc(Nc2nc(N[C@@H](C)c3ccc(F)cc3)c(C#N)cc2F)n[nH]1 | -0.395 |
